Measurements from PubChem BioAssay AID1159580 (chemical genetic matrix, 2015).
“And” between values parts separate entries of the source, which are not always exact repeats. Equal values may be shown once. About 2,000 (36%) of roughly 5,500 compounds were called active. Inconclusive results (about 18%) are left out. No stated cut-off is given here; in the data, active means normalized growth mostly below about 0.91 (no sharp cut-off); inconclusive means no clear call, values can overlap the other calls; inactive means mostly above about 0.92. Some of the results follow.

Assay: chemical genetic growth profiling, strain panel (AID 1159580);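 further: tested at 20 µM; growth read once vehicle control cultures reached saturation at 30 °C; 1 = growth at the plate median or of vehicle wells; lower values mean less growth of the strain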
Conditions: S. cerevisiae deletion strains, growth OD

Measured: normalized growth

CC(=O)OCC(CCn1cnc2cnc(N)nc21)COC(C)=O
inactive: locus YAL013W, strain DEP1, hits give low values 0.988 | locus YAL021C, strain ccr4, hits give low values 1.01 | locus YAL026C, strain drs2, hits give low values 1 | locus YAL030W, strain snc1, hits give low values 0.982 | locus YBL061C, strain skt5, hits give low values 0.989 | locus YBR009C, strain hhf1, hits give low values 1 | locus YBR021W, strain FUR4, hits give low values 1.01 | locus YBR023C, strain chs3, hits give low values 0.998 | locus YBR171W, strain sec66, hits give low values 0.982 | locus YBR229C, strain ROT2, hits give low values 0.989 | locus YBR231C, strain swc5, hits give low values 0.971 | locus YBR279W, strain paf1, hits give low values 0.986 | locus YCL011C, strain gbp2, hits give low values 0.994 | locus YCL016C, strain dcc1, hits give low values 0.998 | locus YCL029C, strain bik1, hits give low values 0.965 | locus YCL061C, strain MRC1, hits give low values 0.991 | locus YCL069W, strain vba3, hits give low values 0.988 | locus YCR088W, strain abp1, hits give low values 0.988 | locus YDL005C, strain med2, hits give low values 0.991 | locus YDL035C, strain GPR1, hits give low values 0.994 | locus YDL040C, strain nat1, hits give low values 0.993 | locus YDL074C, strain BRE1, hits give low values 1.01 | locus YDL101C, strain DUN1, hits give low values 0.985 | locus YDL134C, strain PPH21, hits give low values 0.997 | locus YDL185W, strain tfp1, hits give low values 0.967 | locus YDL192W, strain arf1, hits give low values 0.971 | locus YDR001C, strain nth1, hits give low values 0.988 | locus YDR069C, strain doa4, hits give low values 0.972 | locus YDR101C, strain arx1, hits give low values 0.983 | locus YDR137W, strain rgp1, hits give low values 1.01 | locus YDR150W, strain NUM1, hits give low values 0.993 | locus YDR159W, strain sac3, hits give low values 1.01 | locus YDR162C, strain NBP2, hits give low values 0.996 | locus YDR195W, strain ref2 0.941 | locus YDR297W, strain sur2, hits give low values 0.987 | locus YDR318W, strain mcm21, hits give low values 0.979 | locus YDR334W, strain swr1, hits give low values 1 | locus YDR335W, strain msn5, hits give low values 0.99 | locus YDR388W, hits give low values 0.969 | locus YDR392W, strain spt3, hits give low values 0.995 | locus YDR502C, strain sam2, hits give low values 0.993 | locus YEL003W, strain gim4, hits give low values 0.984 | locus YEL037C, strain rad23, hits give low values 1 | locus YEL061C, strain CIN8 (second series), hits give low values 0.988 | locus YEL061C, strain CIN8, hits give low values 0.992 | locus YER015W, strain faa2, hits give low values 1 | locus YER016W, strain bim1, hits give low values 0.987 | locus YER110C, hits give low values 0.974 | locus YER111C, strain swi4, hits give low values 0.972 | locus YER155C, strain BEM2 (second series), hits give low values 0.959 | locus YER155C, strain BEM2, hits give low values 0.993 | locus YER167W, strain BCK2, hits give low values 0.989 | locus YFR010W, strain ubp6, hits give low values 0.98 | locus YGL078C, strain dbp3, hits give low values 0.967 | locus YGL086W, strain mad1, hits give low values 0.984 | locus YGL167C, strain pmr1, hits give low values 0.987 | locus YGL173C, strain kem1, hits give low values 1 | locus YGL227W, strain vid30, hits give low values 0.979 | locus YGL240W, strain doc1, hits give low values 0.966 | locus YGL248W, strain PDE1, hits give low values 0.987 | locus YGL253W, strain hxk2, hits give low values 0.996 | locus YGR078C, strain PAC10, hits give low values 1.01 | locus YGR135W, strain pre9, hits give low values 0.974 | locus YGR229C, strain SMI1, hits give low values 1.01 | locus YGR252W, strain gcn5, hits give low values 1.08 | locus YHR013C, strain ard1, hits give low values 1 | locus YHR027C, strain rpn1, hits give low values 0.989 | locus YHR030C, strain SLT2, hits give low values 0.984 and 0.946 | locus YHR079C, strain IRE1 (second series), hits give low values 0.961 | locus YHR079C, strain IRE1, hits give low values 0.957 | locus YHR094C, strain hxt1, hits give low values 0.973 | locus YHR129C, strain ARP1, hits give low values 0.991 | locus YHR142W, strain chs7, hits give low values 1 | locus YHR200W, strain rpn10, hits give low values 0.973 | locus YIL066C, strain RNR3, hits give low values 0.994 | locus YIL073C, strain SPO22, hits give low values 0.952 | locus YIL125W, strain kgd1, hits give low values 0.97 | locus YIR030C, strain dcg1, hits give low values 0.976 | locus YJL092W, strain hpr5, hits give low values 0.982 | locus YJL095W, strain BCK1 (second series), hits give low values 0.987 | locus YJL095W, strain BCK1, hits give low values 0.99 and 0.992 | locus YJL115W, strain asf1, hits give low values 0.979 | locus YJL129C, strain trk1, hits give low values 0.973 | locus YJL134W, strain LCB3, hits give low values 0.985 | locus YJL154C, strain vps35, hits give low values 0.997 | locus YJL164C, strain tpk1, hits give low values 1.01 | locus YJL166W, strain qcr8, hits give low values 0.984 | locus YJL168C, strain set2, hits give low values 0.974 | locus YJL187C, strain SWE1 (second series), hits give low values 0.984 | locus YJR043C, strain POL32, hits give low values 0.976 | locus YJR066W, strain TOR1, hits give low values 0.934
